# D1 agonist = activates the human D1 dopamine receptor | 360,000 tested, 1% active | HEK293 T-REx D1 cells, calcium flux, agonist mode | P21728 | activation, % at 2 µM; in the data active = activation above about 30%
# Target sequence (P21728 whole entry, looked up): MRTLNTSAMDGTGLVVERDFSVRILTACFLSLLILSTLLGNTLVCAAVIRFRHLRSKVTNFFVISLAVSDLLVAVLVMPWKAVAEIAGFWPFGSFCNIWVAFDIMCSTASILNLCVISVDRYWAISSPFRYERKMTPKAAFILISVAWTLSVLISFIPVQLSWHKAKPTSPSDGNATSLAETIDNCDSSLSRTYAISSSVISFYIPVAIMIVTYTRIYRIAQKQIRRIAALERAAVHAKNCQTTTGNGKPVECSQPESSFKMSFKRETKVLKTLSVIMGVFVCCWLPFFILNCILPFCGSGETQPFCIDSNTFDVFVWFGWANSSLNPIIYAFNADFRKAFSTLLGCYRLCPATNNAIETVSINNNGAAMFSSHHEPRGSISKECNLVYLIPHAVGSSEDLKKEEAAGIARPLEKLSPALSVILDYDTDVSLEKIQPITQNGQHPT
#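 Tetracycline-induced HEK293 TREx D1 cells, force-coupled to calcium signalling, were dye-loaded with a no-wash calcium kit. Compound was pin-added after a 10 s baseline. Fluorescence was read kinetically at 1 cycle/s for 180 s, with calcium rises flagged as agonism.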
# DRD3 antagonist = D3 dopamine receptor (human) antagonism. P35462. D3R cells, DiscoveRx beta-arrestin luminescence, antagonist mode; active compounds read low. max response, negative = inhibition, %. 360,000 tested, 2.5% active; in the data active = max response below about -50%; inconclusive = no clear call, values can overlap the other calls
#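 Cells plated overnight at 1500 cells/well, then exposed to library compounds with dopamine controls for 90 minutes at 37 degrees C. DiscoveRx reagent added for 30–60 minutes at room temperature; luminescence read, quantitative HTS format.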
# D1 antagonist = human D1 dopamine receptor antagonism; P21728; HEK293 TREx D1 cells, calcium flux, dopamine EC80; active compounds read low; activity change, negative = inhibition, % at 10 µM; 360,000 tested, 3.2% active; AID 504652; in the data active = activity change below about -30%
#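 After overnight tetracycline induction at 30 C, force-coupled D1 HEK293 cells took up a no-wash calcium dye at room temperature. Compounds were added and monitored 180 s, and the response to EC80 dopamine was then recorded.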
# D3 ag = activates the human D3 dopamine receptor | P35462 | D3R DiscoveRx beta-arrestin cells, luminescence, 90 min | max activation, % | 410,000 tested, 0.58% active | AID 652048; in the data active = max activation above about 30%
#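 Agonist-mode cell screen: cells plated at 1500/well and incubated overnight at 37 °C, then exposed to library compounds for 90 min at 37 °C. Detection reagent was added for 30–60 min at room temperature, and luminescence was read.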
# D1 PAM = human D1 dopamine receptor positive modulation. 360,000 tested, 0.036% active. potentiation, % at 10 µM. HEK293 TREx D1 cells, calcium flux, dopamine EC20 potentiation. P21728; in the data active = potentiation above about 30%
# Hits are given with their value; n = inactive; u = inconclusive; x = not tested or not shown. Most compounds without a hit are left out; they make up all but 6% or so of the library.
SMILES,D1 agonist,DRD3 antagonist,D1 antagonist,D3 ag,D1 PAM
COCCCN(C(=S)Nc1cc(Cl)cc(Cl)c1)C(C)c1ccccn1 (centres undefined),n,n,n,n,n
COc1ccccc1CNCC(=O)NCc1ccc(C)cc1,n,-87,n,n,n
Cc1noc(C)c1CSc1nc2ccccc2nc1NS(=O)(=O)c1ccc(Cl)cc1,n,-51,n,n,n
COc1ccc(Cl)cc1NC(=O)Cn1cc(S(=O)(=O)Cc2cccc(Cl)c2)c2ccccc21,n,x,n,n,n
c1ccc(Cn2nnnc2C(c2cccs2)N2CCc3ccccc3C2)cc1 (centres undefined),n,-69,n,n,n
O=C(COC(=O)Cn1nc(-c2ccccc2)oc1=O)Nc1ccc(F)cc1,n,n,-33.9,n,n
O=C(Nc1ccccc1C(=O)O)c1ccc(Cl)c(S(=O)(=O)N2CCOCC2)c1,n,n,n,n,n
CCOc1ccc(CCNC(=O)CN2C(=O)COc3ccc(S(=O)(=O)N4CCOCC4)cc32)cc1,n,n,-69.1,n,n
CCc1ccc(CN(Cc2ccco2)c2cnc(S(C)(=O)=O)nc2C(=O)Nc2cccc(C)c2)cc1,n,x,n,n,n
COc1ccc(OCCOCCN2CCc3ccccc3C2)cc1,n,-51,n,n,n
CCn1nc(C)c2c(-c3ccccc3)cc(=O)n(C(C)C(=O)NCc3ccccc3OC)c21 (centres undefined),n,x,n,n,n
Nc1cc2c(cc1C(=O)c1ccc(Cl)cc1)OCCO2,n,n,n,n,n
Cc1ccc(CN2CCN(/N=C/c3ccc(O)c(O)c3)CC2)cc1,n,-64,n,n,n
CCc1c(C)c2ccc(OCC(=O)OC)cc2oc1=O,n,n,n,n,n
CCOC(=O)c1noc2ncnc(Nc3ccc(F)cc3F)c12,n,x,n,n,n
FC(F)(F)C(F)(F)C(F)(F)C(F)(F)C(F)(F)F,x,x,x,n,x
Cn1cc(CN2CCCC(CO)(Cc3ccccc3)C2)c2ccccc21 (centres undefined),n,-50.3,n,n,n
O=C(/C=C/c1ccc([N+](=O)[O-])cc1)NCCN1C(=O)S/C(=C\c2ccc(F)cc2)C1=O,n,n,-31,n,n
CSCCC(c1nnnn1-c1c(C)cccc1C)N1CCN(C/C=C/c2ccccc2)CC1 (centres undefined),x,-95.1,x,n,x
CCN(Cc1ccccc1)C(=O)Cn1c(=O)n(-c2cccc(C)c2)c(=O)c2c1c1cc(C)ccc1n2C,n,x,n,n,n
CCOC(=O)C1=C(CNCc2ccc(C)cc2)NC(=O)NC1c1cc(C)ccc1C (centres undefined),n,n,n,n,n
O=C(Nc1ccccc1)Nc1ccccc1,n,u,-33,n,n
Cc1nn(Cc2n[nH]c(=S)n2Cc2ccccc2)c(C)c1Cl,n,-87,n,n,n
CC1=C(C(=O)OC2CCCC2)C(c2ccc(F)cc2F)CC(=O)N1 (centres undefined),n,x,-33,n,n
CN(C)CCCN(C(=O)COc1ccccc1)c1nc2cc3c(cc2s1)OCO3,36.1,n,n,n,n
SMILES,D1 agonist,DRD3 antagonist,D1 antagonist,D3 ag,D1 PAM
Oc1ccc(Br)cc1/C=N/NC(=S)NCCc1ccccc1,n,n,n,n,n
COc1cccc(CSc2nc3n(n2)C(CC(C)C)C(C(=O)Nc2ccccc2OC)=C(C)N3)c1 (centres undefined),n,x,n,n,n
Cc1cccc(-c2cc(=O)c(C(=O)O)cn2-c2ccc(F)cc2F)c1,n,-79,-40,n,n
Cc1ccsc1C1C(C#N)=C(N)N(N(C)C)C2=C1C(=O)CCC2 (centres undefined),n,n,-35,n,n
O=C1C2C3C=CC(C3)C2C(=O)N1c1n[nH]c(-c2ccccc2)n1 (centres undefined),n,n,n,34,n
Cc1ccccc1-c1noc(-c2ccc(N3CCC(C)CC3)c([N+](=O)[O-])c2)n1,n,x,n,n,n
C[C@H]1CN([C@@H](C)CO)C(=O)CCCn2cc(nn2)CO[C@@H]1CN(C)C(=O)Nc1ccc(C(F)(F)F)cc1,x,n,x,n,x
NC(Cc1ccccc1)C(=O)O (centres undefined),x,x,x,n,x
O=C(CSc1ccccc1C(=O)O)NC1CCCCCCC1,n,n,n,n,n
COc1ccc(C(=O)/C=C2\Sc3ccccc3N2C)cc1,n,n,n,n,n
COc1ccc(OCC(O)CN2CCCCCC2)cc1 (centres undefined),n,-54,n,n,n
CC1CC(C)CN(CCOCCSc2ccc(Cl)cc2)C1 (centres undefined),n,-80,n,n,n
COc1cccc(-c2nc(SCC(=O)NCC3CCCO3)c(-c3ccc(Cl)cc3)[nH]2)c1 (centres undefined),n,x,-56.4,n,n
O=C(COc1ccc(C(=O)c2ccccc2)cc1)NCc1ccc(F)cc1,n,n,-38.9,n,n
COCCN(C(=O)CCl)C(C(=O)NC1CCCCC1)c1ccccc1C (centres undefined),n,u,n,n,n
COC(=O)c1cc(NC(=O)c2cc3sccc3n2Cc2ccc(Cl)cc2)cc(C(=O)OC)c1,n,x,n,n,n
Cc1ccc(C2=NC(=O)/C(=C/c3cc(O)c(O)c(Br)c3)S2)cc1,n,n,n,n,n
COc1ccccc1Cc1nc2ccccc2nc1SCC(=O)N1CCN(c2ccccc2)CC1,n,x,n,n,n
CN(C)CCNC(=O)Cc1ccc(NC(=O)N2CCCCc3ccccc32)cc1,n,x,n,n,n
Cn1ccsc1=NC(=O)c1ccccc1OC(F)F,n,n,-36.1,n,n
CC(C)OC(=O)/C(C#N)=C/c1cn(Cc2ccccc2)c2ccccc12,n,n,n,n,n
O=C(NC1CCCC1)C(c1ccccc1)N(Cc1ccc2c(c1)OCO2)C(=O)Cc1cccs1 (centres undefined),n,n,n,n,n
COC(=O)c1cc(NC2(c3ccccc3)C(=O)c3ccccc3C2=O)cc(C(=O)OC)c1,n,x,n,n,n
COc1ccc(Nc2nc(C#N)nc(NC3CCCC3)n2)cc1,n,x,-36.4,x,n
COc1cccc(C#Cc2c(C=O)n(C)c3ccccc23)c1,n,n,x,56,n
SMILES,D1 agonist,DRD3 antagonist,D1 antagonist,D3 ag,D1 PAM
COc1ccc(-n2c(SCC(=O)c3ccc(Cl)cc3)nc3c([nH]c4ccccc43)c2=O)cc1,n,x,n,n,n
COc1cc(-c2nnc(SCC(=O)N3CCCc4ccccc43)o2)cc(OC)c1OC,n,x,n,n,n
CCOC(=O)c1cc(-c2csc(-c3ccc(C(C)(C)C)cc3)n2)on1,n,n,n,32,n
Cn1c(N2CCOCC2)c(/C=N/OC(=O)c2ccc(F)cc2)c2ccccc21,n,n,n,n,n
Cn1c(=O)[nH]c(=O)c2c1nc(CN1CCN(c3cccc(Cl)c3)CC1)n2CCCc1ccccc1,n,n,-31,n,n
COc1ccc(OCCN2CCC(C(=O)NC(c3ccccc3)c3ccc4ccccc4n3)CC2)cc1 (centres undefined),x,-102.4,x,n,x

# Source: PubChem BioAssay
